{
  "source": "PubChem BioAssay (EPA / NIEHS)",
  "note": "Activity calls are given as the source filed them. How the source made its calls: active means hit-call score of the fitted dose curve at least 0.9, where 1 is the maximum; inactive means score below 0.9.",
  "data": [
    {"assay": "APR_HepG2_P-H2AX_72hr: Apredica 72-hour HepG2 Assay for H2AX Phosphorylation (AID 2282916)", "settings": "imaging, actives raise or lower the signal", "experimental": "APR_HepG2_72hr is a cell-based, multiplexed-readout assay that uses HepG2, a human liver cell line, with measurements taken at 72 hours after chemical dosing in a 384-well plate.APR_HepG2_P-H2AX_72hr is one of 10 assay component(s) measured or calculated from the APR_HepG2_72hr assay. It is designed to make measurements of dna content, a form of viability reporter, as detected with fluorescence intensity signals by HCS Fluorescent Imaging technology.Data from the assay component APR_HepG2_P-H2AX_72hr was analyzed into 1 assay endpoint. This assay endpoint, APR_HepG2_P-H2AX_72hr, was analyzed with bidirectional fitting relative to DMSO as the negative control and baseline of activity. Using a type of viability reporter, measures of protein for gain or loss-of-signal activity can be used to understand the signaling at the pathway-level as they relate to the gene . Furthermore, this assay endpoint can be referred to as a primary readout, because this assay has produced multiple assay endpoints where this one serves a signaling function. To generalize the intended target to other relatable targets, this assay endpoint is annotated to the dna binding intended target family, where the subfamily is cellular response to DNA damage stimulus.\nCells were treated with dimethyl sulfoxide (DMSO) as a solvent control at a final concentration of 0.5% v/v or with compounds in DMSO with a resulting final DMSO concentration of 0.5% v/v. Compound treatment was done at concentrations of 0.39, 0.78, 1.56, 3.12, 6.24, 12.5, 25, 50, 100, and 200 uM in duplicate on each plate. Cells were treated with compounds for 1, 24, or 72 hr. Carbonyl […] m-chloro-phenylhydrazone (CCCP) and taxol were used as positive controls for mitochondrial function and cytoskeletal stability, respectively; DMSO served as the negative control for this experiment. Cells were fixed by the direct addition of 50 uL formaldehyde in Hank's Balanced Salt Solution (HBSS) to a final concentration of 3.7%. After incubation in the fixation medium for 30 min at room temperature (293-298 K), cells were rinsed twice with HBSS and treated with cell permeabilization buffer (16 uL of 0.5% Triton X-100) for 10 min at room temperature (293-298 K) before labeling. For mitochondrial membrane potential and mitochondrial measurements, pre-fixed cells were incubated with 50 uL of MitoTracker Red CMXRos (Invitrogen) at a concentration of 250 nM for 30 min before fixation. In the remaining cases, post-fixed cells were labeled by incubation with a multiplexed mixture of primary antibodies in HBSS for 60 min at room temperature (293-298 K) to detect immunoreactivity of c-Jun (1:500), phospho-histone H3 (1:100), phospho-histone H2A.x (1:200), p53 (1:400), alpha-tubulin (1:200) and Hoechst 33342 (2 ug/mL). Cells were labeled for multiplexed imaging on two separate plates: a) Hoechst 33342, MitoTracker Red, phospho-histone H3, and alpha-tubulin, and b) Hoechst 33342, phospho-histone H2A.x, and c-Jun. A final rinse with HBSS (50 uL) was performed before analysis. The primary and secondary antibodies for the proteins were phospho-histone H3 (rabbit anti-phospho-histone H3 and FITC-donkey anti-rabbit IgG), phospho-histone H2A.x (mouse anti-phospho-histone H2A.x and FITC-donkey anti-mouse IgG), c-Jun (rabbit anti-phospho-c-Jun and Cy3-donkey anti-rabbit IgG), p53 (sheep anti-p53 and Cy5-donkey anti-sheep IgG), alpha-tubulin (mouse anti-alpha-tubulin and Cy5-donkey anti-mouse IgG). These antibodies are available as the CellCiphr HepG2 assay kit (Millipore).Digital images of each well were captured using a Cellomics ArrayScan VTI (Thermo Scientific Cellomics) (0.8 NA objective, 0.63x optical coupler, and XF-93 filter set) at 20x magnification. The images were acquired using the autofocus feature of the ArrayScan instrument, which entails the following steps. First, the camera focuses on channel 1 (Hoechst 33342), where nuclei are identified. Second, a Z offset of 1 um is used for capturing mitochondria (MitoTracker Red). […]", "values": [
      {"molecule": "OC[C@@H](O)[C@@H](O)[C@H](O)[C@H](O)CO", "outcome": "inactive"},
      {"molecule": "COC(=O)c1ccc(O)cc1", "outcome": "inactive"},
      {"molecule": "CCCCCCOCCO", "outcome": "inactive"},
      {"molecule": "COc1cc(-c2nc(NC(=O)c3cc4cc(C)cc(C)c4n3CC(=O)O)sc2CCC2CCCCC2)c(OC)cc1Cl", "outcome": "inactive"},
      {"molecule": "O=c1[nH]cc(F)c(=O)[nH]1", "outcome": "inactive"},
      {"molecule": "CCCCCCCCCCCCCCCCCC(=O)O", "outcome": "inactive"},
      {"molecule": "Nc1ccccc1N", "AC50": "38.8 µM (active)"},
      {"molecule": "Cc1ccc(C)c(C)c1", "outcome": "inactive"},
      {"molecule": "FC(F)(F)C(F)(F)C(F)(F)C(F)(F)C(F)(F)C(F)(F)CCI", "outcome": "inactive"},
      {"molecule": "Cc1ccc(N(C)C)cc1", "outcome": "inactive"},
      {"molecule": "CCCCCCCCCCO", "outcome": "inactive"},
      {"molecule": "CC(=O)OCCOCCOCCOC(C)=O", "outcome": "inactive"},
      {"molecule": "Cc1cc(=O)[nH]c(=S)[nH]1", "outcome": "inactive"},
      {"molecule": "Cc1cccc(Nc2cc(Cl)nc(SCC(=O)O)n2)c1C", "outcome": "inactive"},
      {"molecule": "Cc1nc(C)nc(N2C[C@@H](C)N(c3ccnc([C@@H](C)O)n3)[C@@H](C)C2)n1", "outcome": "inactive"},
      {"molecule": "Cc1ccc(Cl)cc1", "outcome": "inactive"},
      {"molecule": "CC1=C(/C=C/C(C)=C/C=C/C(C)=C/CO)C(C)(C)CCC1", "AC50": "19.4 µM (active)"},
      {"molecule": "CCc1c(C(=O)NN2CCCCC2)nn(-c2ccc(Cl)cc2Cl)c1-c1ccc(Br)cc1", "outcome": "inactive"},
      {"molecule": "Cc1nc(-c2ccc3c(c2)CCN(CCC2CCC(NC(=O)/C=C/c4ccc(F)cc4)CC2)CC3)no1", "note": "(stereo not given)", "AC50": "25.2 µM (active)"},
      {"molecule": "Cc1oc(-c2ccccc2)nc1CCOc1cccc2c1ccn2CCC(=O)O", "outcome": "inactive"},
      {"molecule": "CCOC(=O)C(C)(C)Oc1ccc(Cl)cc1", "outcome": "inactive"},
      {"molecule": "CCNc1cccc(C)c1", "outcome": "inactive"},
      {"molecule": "COc1ccc(S(=O)(=O)N2C(=O)[C@@](c3ccccc3OC)(N3C[C@H](O)C[C@H]3C(=O)N(C)C)c3cc(Cl)ccc32)c(OC)c1", "AC50": "106 µM (active)"},
      {"molecule": "c1cc(-c2ccncc2)ccn1", "outcome": "inactive"},
      {"molecule": "CC=Cc1ccc(O)c(OC)c1", "outcome": "inactive"},
      {"molecule": "Cc1cccc([N+](=O)[O-])c1C", "outcome": "inactive"},
      {"molecule": "CCOc1ccc2c(c1)C(C)=CC(C)(C)N2", "AC50": "92.7 µM (active)"},
      {"molecule": "COCCOCCOC", "outcome": "inactive"},
      {"molecule": "Cc1ccc(C(C)C)c(O)c1", "outcome": "inactive"},
      {"molecule": "CCCCCCCCCCCCCO", "AC50": "108 µM (active)"},
      {"molecule": "CC1(C)NC(=O)NC1=O", "outcome": "inactive"},
      {"molecule": "CCCCCC(=O)O", "outcome": "inactive"},
      {"molecule": "Cc1cc(NC(=O)C(=O)O)cc(C)c1Oc1ccc(O)c2c1CCC2", "outcome": "inactive"},
      {"molecule": "O=C(N[C@@H](Cc1ccccc1)[C@@H](O)C(=O)N1C[C@@H](O)[C@@H](O)C1)c1cc2cc(Cl)ccc2[nH]1", "AC50": "107 µM (active)"},
      {"molecule": "NCCO", "outcome": "inactive"},
      {"molecule": "NCC1(Cc2noc(=O)[nH]2)CCCCC1", "outcome": "inactive"},
      {"molecule": "CN[C@H]1CC[C@@H](c2ccc(Cl)c(Cl)c2)c2ccc(S(N)(=O)=O)cc21", "AC50": "100 µM (active)"},
      {"molecule": "O=[N+]([O-])C(CO)(CO)CO", "AC50": "118 µM (active)"},
      {"molecule": "COCCOC[C@H](CC1(C(=O)NC2CCC(C(=O)O)CC2)CCCC1)C(=O)Oc1ccc2c(c1)CCC2", "note": "(stereo not given in full)", "outcome": "inactive"},
      {"molecule": "CC(C)(C)c1cc(O)c(C(C)(C)C)cc1O", "AC50": "36 µM (active)"}
    ]}
  ]
}
